Laboratory results as given in the supplement of paper PMC12669032.
A number with no mark means an inactive call.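 How the source made its calls: active = AUC reduced over 20% with Padj below 0.05 in at least 2 of 3 replicates; inactive = otherwise.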

Assays:
Experiment in all cases: growth AUC relative to DMSO control (median of replicates) (fraction); higher = more growth (less inhibition), active = hit call of the paper
Conditions in all cases: 20 µM; 24 h
Coprococcus comes = system: Coprococcus comes
How it was run: (§1)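 Starting at OD600 0.05, gut bacterial monocultures in mGAM were grown anaerobically at 37 °C with 20 µM compound (1% DMSO) under pierced gas-permeable seals. OD600 was read every hour for 24 h, and the lowest OD of each curve was set to 0. Area under the growth curve was normalised to the plate median of solvent-only wells, or to row and column medians on the industrial chemical plate, and the median of three biological replicates grown on separate days is given.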

Escherichia coli ED1a = system: Escherichia coli ED1a
How it was run: as §1

Escherichia coli IAI1 = system: Escherichia coli IAI1
How it was run: as §1

Eubacterium rectale = system: Eubacterium rectale
How it was run: as §1

[1] = system: Fusobacterium nucleatum subsp. animalis
How it was run: as §1

Lactobacillus gasseri = system: Lactobacillus gasseri
How it was run: as §1

Lactobacillus paracasei = system: Lactobacillus paracasei
How it was run: as §1

Odoribacter splanchnicus = system: Odoribacter splanchnicus
How it was run: as §1

[2] = system: Parabacteroides distasonis
How it was run: as §1

Parabacteroides merdae = system: Parabacteroides merdae
How it was run: as §1

## O=C(NC(=O)c1c(F)cccc1F)Nc1ccc(OC(F)(F)C(F)OC(F)(F)F)c(Cl)c1 (stereo not given)
Coprococcus comes
  growth AUC: 1
Escherichia coli ED1a
  growth AUC: 1.05
Escherichia coli IAI1
  growth AUC: 1
Eubacterium rectale
  growth AUC: 0.99
[1]
  growth AUC: 0.986
Lactobacillus gasseri
  growth AUC: 1.49
Lactobacillus paracasei
  growth AUC: 0.958
Odoribacter splanchnicus
  growth AUC: 0.983
[2]
  growth AUC: 1.02
Parabacteroides merdae
  growth AUC: 0.997

## COCC(C)N(C(=O)CCl)c1c(C)csc1C (stereo not given)
Coprococcus comes
  growth AUC: 1.02
Escherichia coli ED1a
  growth AUC: 0.976
Escherichia coli IAI1
  growth AUC: 0.993
Eubacterium rectale
  growth AUC: 1.16
[1]
  growth AUC: 0.825
Lactobacillus gasseri
  growth AUC: 0.806
Lactobacillus paracasei
  growth AUC: 1.01
Odoribacter splanchnicus
  growth AUC: 0.822
[2]
  growth AUC: 0.683 (active)
Parabacteroides merdae
  growth AUC: 1

## CNC(=O)/C(=N/OC)c1ccccc1Oc1ccccc1
Coprococcus comes
  growth AUC: 0.989
Escherichia coli ED1a
  growth AUC: 1
Escherichia coli IAI1
  growth AUC: 0.997
Eubacterium rectale
  growth AUC: 0.977
[1]
  growth AUC: 0.968
Lactobacillus gasseri
  growth AUC: 1.04
Lactobacillus paracasei
  growth AUC: 1.05
Odoribacter splanchnicus
  growth AUC: 0.992
[2]
  growth AUC: 0.995
Parabacteroides merdae
  growth AUC: 0.997

## COC(=O)NCc1cc(/C(C)=N/OCc2cccc(C)n2)ccc1Cl
Coprococcus comes
  growth AUC: 1.03
Escherichia coli ED1a
  growth AUC: 1.01
Escherichia coli IAI1
  growth AUC: 0.972
Eubacterium rectale
  growth AUC: 0.998
[1]
  growth AUC: 0.933
Lactobacillus gasseri
  growth AUC: 0.911
Lactobacillus paracasei
  growth AUC: 0.969
Odoribacter splanchnicus
  growth AUC: 1.01
[2]
  growth AUC: 0.919
Parabacteroides merdae
  growth AUC: 0.955

## Cc1ccc(NC(=O)N(C)C)cc1Cl
Coprococcus comes
  growth AUC: 0.996
Escherichia coli ED1a
  growth AUC: 0.985
Escherichia coli IAI1
  growth AUC: 0.982
Eubacterium rectale
  growth AUC: 0.965
[1]
  growth AUC: 0.916
Lactobacillus gasseri
  growth AUC: 1.12
Lactobacillus paracasei
  growth AUC: 0.954
Odoribacter splanchnicus
  growth AUC: 1.02
[2]
  growth AUC: 1.05
Parabacteroides merdae
  growth AUC: 0.972

## OC[C@@H](O)[C@H]1O[C@@H]2O[C@H](C(Cl)(Cl)Cl)O[C@@H]2[C@H]1O (mixture of isomers)
Coprococcus comes
  growth AUC: 0.988
Escherichia coli ED1a
  growth AUC: 0.99
Escherichia coli IAI1
  growth AUC: 0.986
Eubacterium rectale
  growth AUC: 1.05
[1]
  growth AUC: 0.83
Lactobacillus gasseri
  growth AUC: 1.03
Lactobacillus paracasei
  growth AUC: 0.943
Odoribacter splanchnicus
  growth AUC: 1.06
[2]
  growth AUC: 0.903
Parabacteroides merdae
  growth AUC: 0.999

## CCOP(=S)(OCC)SCCS(=O)CC (stereo not given)
Coprococcus comes
  growth AUC: 0.971
Escherichia coli ED1a
  growth AUC: 0.985
Escherichia coli IAI1
  growth AUC: 0.98
Eubacterium rectale
  growth AUC: 1.11
[1]
  growth AUC: 1.02
Lactobacillus gasseri
  growth AUC: 0.941
Lactobacillus paracasei
  growth AUC: 0.948
Odoribacter splanchnicus
  growth AUC: 1.06
[2]
  growth AUC: 1.01
Parabacteroides merdae
  growth AUC: 1

## CCO/N=C(\CC)C1=C(O)CC(c2c(C)cc(C)cc2C)CC1=O (stereo not given)
Coprococcus comes
  growth AUC: 1
Escherichia coli ED1a
  growth AUC: 0.992
Escherichia coli IAI1
  growth AUC: 0.978
Eubacterium rectale
  growth AUC: 1.07
[1]
  growth AUC: 1.05
Lactobacillus gasseri
  growth AUC: 0.875
Lactobacillus paracasei
  growth AUC: 0.969
Odoribacter splanchnicus
  growth AUC: 1.07
[2]
  growth AUC: 0.995
Parabacteroides merdae
  growth AUC: 0.909

## COP(=S)(OC)Oc1ccc([N+](=O)[O-])c(Cl)c1
Coprococcus comes
  growth AUC: 0.95
Escherichia coli ED1a
  growth AUC: 0.97
Escherichia coli IAI1
  growth AUC: 0.984
Eubacterium rectale
  growth AUC: 1.18
[1]
  growth AUC: 0.975
Lactobacillus gasseri
  growth AUC: 0.893
Lactobacillus paracasei
  growth AUC: 0.974
Odoribacter splanchnicus
  growth AUC: 0.876
[2]
  growth AUC: 0.921
Parabacteroides merdae
  growth AUC: 0.932

## C#CCC1=C(C)C(OC(=O)C2C(C=C(C)C)C2(C)C)CC1=O (stereo not given)
Coprococcus comes
  growth AUC: 0.997
Escherichia coli ED1a
  growth AUC: 1.02
Escherichia coli IAI1
  growth AUC: 1
Eubacterium rectale
  growth AUC: 1.03
[1]
  growth AUC: 1.06
Lactobacillus gasseri
  growth AUC: 0.998
Lactobacillus paracasei
  growth AUC: 1
Odoribacter splanchnicus
  growth AUC: 1.11
[2]
  growth AUC: 0.952
Parabacteroides merdae
  growth AUC: 0.946

## CC1(C)C(C=C(Cl)Cl)C1C(=O)OC(C#N)c1cccc(Oc2ccccc2)c1 (stereo not given)
Coprococcus comes
  growth AUC: 0.945
Escherichia coli ED1a
  growth AUC: 1.01
Escherichia coli IAI1
  growth AUC: 0.98
Eubacterium rectale
  growth AUC: 1.05
[1]
  growth AUC: 1.05
Lactobacillus gasseri
  growth AUC: 0.776
Lactobacillus paracasei
  growth AUC: 0.951
Odoribacter splanchnicus
  growth AUC: 1.07
[2]
  growth AUC: 0.98
Parabacteroides merdae
  growth AUC: 1.02

## CNC(=O)Oc1cc(C)cc(C(C)C)c1
Coprococcus comes
  growth AUC: 1.01
Escherichia coli ED1a
  growth AUC: 0.959
Escherichia coli IAI1
  growth AUC: 0.957
Eubacterium rectale
  growth AUC: 1.04
[1]
  growth AUC: 0.907
Lactobacillus gasseri
  growth AUC: 0.889
Lactobacillus paracasei
  growth AUC: 0.974
Odoribacter splanchnicus
  growth AUC: 1.11
[2]
  growth AUC: 0.979
Parabacteroides merdae
  growth AUC: 0.992

## CCN(CC)C(=S)[S-].O.O.O.[Na+]
Coprococcus comes
  growth AUC: 0.964
Escherichia coli ED1a
  growth AUC: 0.972
Escherichia coli IAI1
  growth AUC: 0.976
Eubacterium rectale
  growth AUC: 0.983
[1]
  growth AUC: 1.09
Lactobacillus gasseri
  growth AUC: 1.01
Lactobacillus paracasei
  growth AUC: 0.978
Odoribacter splanchnicus
  growth AUC: 1
[2]
  growth AUC: 0.982
Parabacteroides merdae
  growth AUC: 0.873

## Nc1nc(N)nc(N)n1
Coprococcus comes
  growth AUC: 0.978
Escherichia coli ED1a
  growth AUC: 0.991
Escherichia coli IAI1
  growth AUC: 1.02
Eubacterium rectale
  growth AUC: 0.944
[1]
  growth AUC: 1
Lactobacillus gasseri
  growth AUC: 1.01
Lactobacillus paracasei
  growth AUC: 1.05
Odoribacter splanchnicus
  growth AUC: 0.119 (active)
[2]
  growth AUC: 1.23
Parabacteroides merdae
  growth AUC: 0.981
